Experimental data from PubChem BioAssay (NCI).
The panel holds about 83,000 compounds, 20% with a hit somewhere; the sample as a whole holds those more often.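 For each line, cells grew in 96-well plates with the test compound present at a single concentration for 48 hours.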 The source made the active and inactive calls. The calls were made as follows: active = growth percent below 10; inactive = the rest.

How the values were obtained:
Assay in all cases: NCI-60 one-dose screen, 48 h (100 = growth as untreated, 0 = no growth, -100 = all killed)
Details in all cases: 10 µM unless noted
NCI-H23 lung = test system: NCI-H23 lung
NCI-H226 lung = test system: NCI-H226 lung
NCI-H322M lung = test system: NCI-H322M lung
HOP-62 NSCLC = test system: HOP-62 NSCLC
NCI-H460 lung = test system: NCI-H460 lung
HOP-92 NSCLC = test system: HOP-92 NSCLC
NCI-H522 lung = test system: NCI-H522 lung
A549/ATCC NSCLC = test system: A549/ATCC NSCLC
786-0 renal = test system: 786-0 renal
COLO 205 colon = test system: COLO 205 colon

Measured: growth

C/C(=C(\c1ccc(O)cc1)c1ccc(OCCN2CCCCCC2)cc1)c1ccc(Cl)cc1
active: NCI-H23 lung -80.3% | NCI-H226 lung -64.1% | NCI-H322M lung -18.9% | HOP-62 NSCLC -82.5% | NCI-H460 lung -55.9% | HOP-92 NSCLC -86.8% | NCI-H522 lung -86.9% | A549/ATCC NSCLC -72.4% | 786-0 renal -77.4% | COLO 205 colon -63.4%

COc1ccc(C2CC(c3cccc(OCCCCOc4cccc(C5=NN(C(C)=O)C(c6ccc(OC)cc6)C5)c4)c3)=NN2C(C)=O)cc1 (stereo not given)
inactive: NCI-H23 lung 57% | NCI-H226 lung 62.3% | NCI-H322M lung 91% | HOP-62 NSCLC 71.3% | NCI-H460 lung 66.6% | HOP-92 NSCLC 68.7% | NCI-H522 lung 53.2% | A549/ATCC NSCLC 68.2% | 786-0 renal 86.3% | COLO 205 colon 82.8%

NC1[C@H]2CN(c3cnc(C(=O)Nc4cc(F)cc5cccnc45)cn3)C[C@@H]12 (stereo not given in full)
active: NCI-H322M lung 6.79%
inactive: NCI-H23 lung 84.5% | NCI-H226 lung 85.1% | HOP-62 NSCLC 82.4% | NCI-H460 lung 92.1% | HOP-92 NSCLC 24.8% | NCI-H522 lung 46.6% | A549/ATCC NSCLC 92.1% | 786-0 renal 75.2% | COLO 205 colon 18.5%

O=c1nc(Nc2ccc([N+](=O)[O-])cc2O)sc2ccccc12
inactive: NCI-H23 lung 40.4% | NCI-H226 lung 57.2% | NCI-H322M lung 51.4% | HOP-62 NSCLC 47% | NCI-H460 lung 22.1% | NCI-H522 lung 14.2% | A549/ATCC NSCLC 41.7% | 786-0 renal 37.7% | COLO 205 colon 96.5%
active: HOP-92 NSCLC -0.0775%

Cc1ccc2c(n1)C(=O)C(Cl)=C(Nc1cccc(C(F)(F)F)c1)C2=O
inactive: NCI-H23 lung 52.3% | NCI-H226 lung 73.3% | NCI-H322M lung 108% | HOP-62 NSCLC 141% | NCI-H460 lung 101% | HOP-92 NSCLC 107% | A549/ATCC NSCLC 105% | 786-0 renal 85.8% | COLO 205 colon 106%
active: NCI-H522 lung -28.8%

O=C1[C@@H]2Cc3c([nH]c4ccccc34)[C@@H](c3ccc(Cl)cc3)N2C(=O)CN1C1CCN(Cc2ccccc2)CC1
inactive: NCI-H23 lung 72.4% | NCI-H226 lung 72.5% | NCI-H322M lung 87.2% | HOP-62 NSCLC 61% | NCI-H460 lung 20% | HOP-92 NSCLC 11.3% | NCI-H522 lung 20.7% | A549/ATCC NSCLC 38.6% | 786-0 renal 67% | COLO 205 colon 46.4%

O=c1oc2ccc(-c3ccc(F)cc3F)cc2c(=O)n1-c1ccc(Br)cc1F
inactive: NCI-H23 lung 60% | NCI-H226 lung 77.8% | NCI-H322M lung 71.7% | HOP-62 NSCLC 82.9% | NCI-H460 lung 45.9% | NCI-H522 lung 12.1% | A549/ATCC NSCLC 84.4% | 786-0 renal 95.2% | COLO 205 colon 121%
active: HOP-92 NSCLC -19.3%

COc1cc2c3c(cc4c5c(ccc4c3c1OC)OCO5)N(CCN(C)C)C2=O
active: NCI-H23 lung -17.8% | NCI-H226 lung -58.8% | NCI-H322M lung 0.11% | HOP-62 NSCLC 6.73% | NCI-H460 lung -20.5% | HOP-92 NSCLC -9.11% | NCI-H522 lung -6.46% | A549/ATCC NSCLC 0.384% | 786-0 renal -16.2% | COLO 205 colon -10.7%

O=C(/C=C/c1cccc(F)c1)c1cccc(OCCCOc2cccc(C(=O)/C=C/c3cccc(F)c3)c2)c1
inactive: NCI-H23 lung 49.2% | NCI-H226 lung 77% | NCI-H322M lung 101% | HOP-62 NSCLC 132% | NCI-H460 lung 96.1% | HOP-92 NSCLC 115% | NCI-H522 lung 83.2% | A549/ATCC NSCLC 69.8% | 786-0 renal 51% | COLO 205 colon 82.2%

CN1CCN(c2ccc(Nc3nc(NCCCNS(=O)(=O)c4ccc(Cl)cc4)c4sccc4n3)cc2)CC1
active: NCI-H460 lung 7.38% | NCI-H522 lung -65.8% | 786-0 renal -43.2% | COLO 205 colon -38.3%
inactive: NCI-H23 lung 65% | NCI-H226 lung 99.6% | NCI-H322M lung 33.7% | HOP-62 NSCLC 52.5% | HOP-92 NSCLC 49.4% | A549/ATCC NSCLC 21.9%

Cc1ccc(S(=O)(=O)NCCCNc2nc(Nc3ccc(N4CCN(C)CC4)cc3)nc3ccsc23)cc1
inactive: NCI-H23 lung 75.6% | NCI-H226 lung 117% | NCI-H322M lung 52.7% | HOP-62 NSCLC 97.1% | NCI-H460 lung 18.5% | HOP-92 NSCLC 49.6% | A549/ATCC NSCLC 37.1%
active: NCI-H522 lung -5.6% | 786-0 renal -26.7% | COLO 205 colon -32.9%

Cc1ccc(-c2nc(SCC(=O)c3ccccc3)nc(Nc3ccc(S(N)(=O)=O)cc3)c2C#N)cc1
inactive: NCI-H23 lung 34.5% | NCI-H226 lung 71.4% | NCI-H322M lung 99.5% | HOP-62 NSCLC 26.2% | NCI-H460 lung 65.2% | HOP-92 NSCLC 37.6% | NCI-H522 lung 87.1% | A549/ATCC NSCLC 87.4% | 786-0 renal 46.3% | COLO 205 colon 101%

O=S(=O)(NCCCNc1nccc(-c2[nH]c(-c3ccccc3)nc2-c2ccc(F)c(O)c2)n1)c1ccc(C(F)(F)F)cc1
inactive: NCI-H23 lung 70.7% | NCI-H226 lung 48.5% | NCI-H322M lung 95.4% | HOP-62 NSCLC 62.3% | NCI-H460 lung 16.3% | HOP-92 NSCLC 71.6% | NCI-H522 lung 18.8% | A549/ATCC NSCLC 41.7% | 786-0 renal 48% | COLO 205 colon 88.3%

C#Cc1nc(/C=C/C(=O)NO)cs1
inactive: NCI-H226 lung 75.8% | NCI-H322M lung 82.5% | HOP-62 NSCLC 48.5% | NCI-H460 lung 63.4% | A549/ATCC NSCLC 69.6% | COLO 205 colon 79.8%
active: NCI-H23 lung -86.7% | HOP-92 NSCLC -79.5% | NCI-H522 lung -60% | 786-0 renal -76.5%

O=C(N/N=C\c1ccc(F)cc1)c1ccc2nc(-c3ccc(Br)cc3)[nH]c2c1
inactive: NCI-H226 lung 32.9% | NCI-H322M lung 68.1% | HOP-62 NSCLC 25.1% | HOP-92 NSCLC 53.3% | NCI-H522 lung 81% | COLO 205 colon 19.2%
active: NCI-H23 lung 0.752% | NCI-H460 lung -64.4% | A549/ATCC NSCLC -3.93% | 786-0 renal -32%

CCOP(=O)(OCC)OC[C@]12CC[C@@H](C)[C@H](C)C1C1=CC[C@@H]3[C@@]4(C)CCCNC(C)(C)[C@@H]4CC[C@@]3(C)[C@]1(C)CC2 (stereo not given in full)
inactive: NCI-H23 lung 31.7% | NCI-H226 lung 62.5% | NCI-H322M lung 81.7% | HOP-62 NSCLC 65% | HOP-92 NSCLC 34.8% | NCI-H522 lung 57.2% | A549/ATCC NSCLC 18.2% | 786-0 renal 14.9%
active: NCI-H460 lung -68.2% | COLO 205 colon -50.7%

COC(=O)c1cccc(NC2=CC(=O)C(C)=C(C)C2=O)c1
inactive: NCI-H23 lung 63.9% | NCI-H226 lung 95% | NCI-H322M lung 104% | HOP-62 NSCLC 97.4% | NCI-H460 lung 104% | HOP-92 NSCLC 123% | NCI-H522 lung 93.6% | A549/ATCC NSCLC 109% | 786-0 renal 101% | COLO 205 colon 114%

CCCCc1nc2c(N)nc3ccccc3c2n1Cc1cccc(CN)c1
active: HOP-92 NSCLC -0.82%
inactive: NCI-H23 lung 72.6% | NCI-H226 lung 87.1% | NCI-H322M lung 81.2% | HOP-62 NSCLC 57.3% | NCI-H460 lung 19.7% | NCI-H522 lung 72.7% | A549/ATCC NSCLC 69.5% | 786-0 renal 66.7% | COLO 205 colon 44%

CCCCc1nc2c(N)nc3ccccc3c2n1Cc1ccc(OC)cc1
inactive: NCI-H23 lung 60.5% | NCI-H226 lung 73.3% | NCI-H322M lung 92.1% | HOP-62 NSCLC 77.4% | NCI-H460 lung 63.3% | NCI-H522 lung 68.5% | A549/ATCC NSCLC 65.8% | 786-0 renal 65.4% | COLO 205 colon 48.4%
active: HOP-92 NSCLC -3.74%

CNC(=O)c1cc(N2CCc3cc(NC(=O)Nc4ccc(N5CCN(C)CC5)c(C(F)(F)F)c4)ccc32)ccn1
inactive: NCI-H23 lung 88.4% | NCI-H226 lung 99.4% | NCI-H322M lung 96.6% | HOP-62 NSCLC 76.7% | NCI-H460 lung 62.6% | HOP-92 NSCLC 69% | NCI-H522 lung 103% | A549/ATCC NSCLC 68.6% | 786-0 renal 29.3% | COLO 205 colon 104%

Cc1ccc(C(=O)CSc2nc3ccccc3c(=O)n2C)cc1
inactive: NCI-H23 lung 79.7% | NCI-H226 lung 78.5% | NCI-H322M lung 89.1% | HOP-62 NSCLC 94% | NCI-H460 lung 95.5% | HOP-92 NSCLC 79.6% | NCI-H522 lung 85.3% | A549/ATCC NSCLC 101% | 786-0 renal 97.9% | COLO 205 colon 119%

CC(=O)Nc1nc(C)c(-c2csc(Nc3ccccc3)n2)s1
active: NCI-H522 lung 9.26%
inactive: NCI-H23 lung 35.2% | NCI-H226 lung 19.4% | NCI-H322M lung 27.6% | HOP-62 NSCLC 42.8% | NCI-H460 lung 21.8% | HOP-92 NSCLC 24.6% | A549/ATCC NSCLC 44.3% | 786-0 renal 25.7% | COLO 205 colon 38%

C#C[C@]1(O)CC[C@H]2[C@@H]3CC=C4c5sc(Nc6ncccc6C)nc5CC[C@]4(C)[C@H]3CC[C@@]21C
inactive: NCI-H226 lung 23.4% | NCI-H322M lung 32.8% | HOP-62 NSCLC 11.9% | HOP-92 NSCLC 20.5% | NCI-H522 lung 25.9% | A549/ATCC NSCLC 21.8% | COLO 205 colon 34.8%
active: NCI-H23 lung 9.38% | NCI-H460 lung 0.476% | 786-0 renal -56.2%

COc1cc2cc(Oc3ccc(NC(=O)Nc4ccc(F)c(C(F)(F)F)c4)cc3)c(C)nc2cc1OCCN(C)C
inactive: NCI-H23 lung 102% | NCI-H226 lung 104% | NCI-H322M lung 102% | HOP-62 NSCLC 104% | NCI-H460 lung 101% | HOP-92 NSCLC 69.8% | NCI-H522 lung 96.1% | A549/ATCC NSCLC 93.2% | 786-0 renal 88.8% | COLO 205 colon 117%

COc1cc(C(C)=C(c2ccc(OCCN(C)C)cc2)c2ccc(OCCN(C)C)cc2)ccc1F
inactive: NCI-H23 lung 96.5% | NCI-H226 lung 92.9% | NCI-H322M lung 96.6% | HOP-62 NSCLC 97.2% | NCI-H460 lung 106% | HOP-92 NSCLC 73.4% | NCI-H522 lung 99.7% | A549/ATCC NSCLC 113% | 786-0 renal 94.3% | COLO 205 colon 104%

CN1CCN(Cc2ccc(NC(=O)c3cncc(C#Cc4cnc5ccc(N)nn45)c3)cc2C(F)(F)F)CC1
inactive: NCI-H226 lung 17.2% | NCI-H322M lung 12.4% | NCI-H460 lung 14.9% | NCI-H522 lung 12.5% | A549/ATCC NSCLC 38.2% | 786-0 renal 50.1%
active: NCI-H23 lung 4.35% | HOP-62 NSCLC -1.79% | HOP-92 NSCLC -22.7% | COLO 205 colon -41.8%
